PubChem BioAssay AID1159580 (chemical genetic matrix, 2015)
The campaign covered roughly 5,500 compounds. About 2,000 (36%) were called active. Roughly 18% stayed inconclusive and do not appear here. Cut-off read from the data, not from the text of the source: active = normalized growth mostly below about 0.91 (no sharp cut-off); inconclusive = no clear call, values can overlap the other calls; inactive = mostly above about 0.92. This is one part of the list.

Assay: chemical genetic growth profiling, strain panel (AID 1159580);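 note: tested at 20 µM; growth read once vehicle control cultures reached saturation at 30 °C; 1 = growth at the plate median or of vehicle wells; lower values mean less growth of the strain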
Details: S. cerevisiae deletion strains, growth OD
[1] = locus YAL040C, strain CLN3, active compounds read low
[2] = locus YCL061C, strain MRC1 (second series), active compounds read low
[3] = locus YDR363W, strain ESC2, active compounds read low
[4] = locus YER002W, strain NOP16, active compounds read low
[5] = locus YGR078C, strain PAC10, active compounds read low
[6] = locus YMR263W, strain SAP30, active compounds read low
[7] = locus YMR307W, strain GAS1, active compounds read low
[8] = locus YNL175C, strain NOP13, active compounds read low
[9] = locus YNL197C, strain WHI3, active compounds read low
[10] = locus YNL224C, strain SQS1, active compounds read low
[11] = locus YNL322C, strain KRE1, active compounds read low
[12] = locus YOR083W, strain WHI5 (second series), active compounds read low
[13] = locus YCL061C, strain MRC1, active compounds read low
[14] = locus YHR030C, strain SLT2, active compounds read low
[15] = locus YHR079C, strain IRE1, active compounds read low
[16] = locus YJL095W, strain BCK1, active compounds read low
[17] = locus YJR066W, strain TOR1, active compounds read low
[18] = locus YLR113W, strain HOG1, active compounds read low
[19] = locus YNL183C, strain NPR1, active compounds read low
[20] = locus YOR231W, strain MKK1, active compounds read low
[21] = locus YPL256C, strain CLN2, active compounds read low
[22] = locus YJR075W, strain HOC1, active compounds read low
[23] = locus YNL153C, strain GIM3, active compounds read low
[24] = locus YPL055C, strain LGE1, active compounds read low

Measured: normalized growth

CCn1c(=O)[nH]c2cc(Cl)c(Cl)cc21
inactive: [1] 0.99 | [2] 1.01 | [3] 0.992 | [4] 0.986 | [5] 0.992 | [6] 1 | [7] 1 | [8] 0.98 | [9] 1 | [10] 1 | [11] 1.01 | [12] 1.04

O=C1C=CC(=O)c2ccccc21
inactive: locus YER111C, strain swi4, active compounds read low 0.917 | locus YJL129C, strain trk1, active compounds read low 0.951
active: locus YAL021C, strain ccr4, active compounds read low 0.0676 | locus YAL026C, strain drs2, active compounds read low 0.0697 | locus YAL030W, strain snc1, active compounds read low 0.0571 | locus YBL061C, strain skt5, active compounds read low 0.0618 | locus YBR009C, strain hhf1, active compounds read low 0.064 | locus YBR023C, strain chs3, active compounds read low 0.0634 | locus YBR171W, strain sec66, active compounds read low 0.0895 | locus YBR231C, strain swc5, active compounds read low 0.0652 | locus YBR279W, strain paf1, active compounds read low 0.0871 | locus YCL011C, strain gbp2, active compounds read low 0.0594 | locus YCL016C, strain dcc1, active compounds read low 0.0722 | [13] 0.0703 | locus YCL069W, strain vba3, active compounds read low 0.0688 | locus YCR088W, strain abp1, active compounds read low 0.0699 | locus YDL005C, strain med2, active compounds read low 0.0758 | locus YDL040C, strain nat1, active compounds read low 0.0706 | locus YDR001C, strain nth1, active compounds read low 0.0722 | locus YDR069C, strain doa4, active compounds read low 0.0698 | locus YDR137W, strain rgp1, active compounds read low 0.288 | locus YDR159W, strain sac3, active compounds read low 0.36 | locus YDR195W, strain ref2 0.13 | locus YDR297W, strain sur2, active compounds read low 0.0592 | locus YDR334W, strain swr1, active compounds read low 0.0769 | locus YDR335W, strain msn5, active compounds read low 0.0683 | locus YDR392W, strain spt3, active compounds read low 0.109 | locus YEL003W, strain gim4, active compounds read low 0.0565 | locus YEL037C, strain rad23, active compounds read low 0.0781 | locus YEL061C, strain CIN8 (second series), active compounds read low 0.0717 | locus YER015W, strain faa2, active compounds read low 0.0627 | locus YER016W, strain bim1, active compounds read low 0.0642 | locus YER155C, strain BEM2 (second series), active compounds read low 0.107 | locus YFR010W, strain ubp6, active compounds read low 0.0794 | locus YGL167C, strain pmr1, active compounds read low 0.0772 | locus YGL173C, strain kem1, active compounds read low 0.0709 | locus YGL227W, strain vid30, active compounds read low 0.0707 | locus YGL240W, strain doc1, active compounds read low 0.0798 | locus YGL253W, strain hxk2, active compounds read low 0.0667 | locus YHR013C, strain ard1, active compounds read low 0.138 | locus YHR027C, strain rpn1, active compounds read low 0.0646 | [14] 0.102 | [15] 0.12 | locus YHR142W, strain chs7, active compounds read low 0.0814 | locus YJL092W, strain hpr5, active compounds read low 0.074 | locus YJL095W, strain BCK1 (second series), active compounds read low 0.0589 | [16] 0.116 | locus YJL115W, strain asf1, active compounds read low 0.0842 | locus YJL154C, strain vps35, active compounds read low 0.0701 | locus YJL164C, strain tpk1, active compounds read low 0.0603 | locus YJL166W, strain qcr8, active compounds read low 0.0677 | locus YJL187C, strain SWE1, active compounds read low 0.0597 | [17] 0.116 | locus YKL160W, strain elf1, active compounds read low 0.0712 | locus YKR026C, strain gcn3, active compounds read low 0.0708 | locus YKR091W, strain srl3, active compounds read low 0.0627 | locus YLL001W, strain dnm1, active compounds read low 0.071 | locus YLL026W, active compounds read low 0.0579 | locus YLL041C, strain sdh2, active compounds read low 0.0596 | locus YLR027C, strain aat2, active compounds read low 0.0574 | [18] 0.135 | locus YLR221C, strain rsa3, active compounds read low 0.0579 | locus YLR258W, strain gsy2, active compounds read low 0.0611 | locus YLR262C, strain YPT6 (second series), active compounds read low 0.0853 | locus YLR320W, strain mms22, active compounds read low 0.0864 | locus YLR342W, strain FKS1, active compounds read low 0.0683 | locus YLR357W, strain rsc2, active compounds read low 0.137 | locus YLR370C, strain arc18, active compounds read low 0.0746 | locus YLR384C, strain iki3, active compounds read low 0.0643 | locus YML120C, strain ndi1, active compounds read low 0.827 | locus YMR058W, strain fet3, active compounds read low 0.0712 | locus YMR125W, strain sto1, active compounds read low 0.0829 | locus YMR129W, active compounds read low 0.0615 | locus YMR205C, strain PFK2, active compounds read low 0.092 | locus YMR231W, strain pep5, active compounds read low 0.0667 | locus YNL071W, strain lat1, active compounds read low 0.0615 | [19] 0.338 | locus YNL209W, strain ssb2, active compounds read low 0.0608 | locus YNL248C, strain rpa49, active compounds read low 0.0841 | locus YNL322C, strain KRE1 (second series), active compounds read low 0.0674 | locus YNR049C, strain mso1, active compounds read low 0.0752 | locus YOR001W, strain rrp6, active compounds read low 0.0696 | locus YOR070C, strain gyp1, active compounds read low 0.0608 | locus YOR080W, strain dia2, active compounds read low 0.114 | locus YOR083W, strain WHI5, active compounds read low 0.0702 | locus YOR106W, strain vam3, active compounds read low 0.0684 | [20] 0.111 | locus YOR265W, strain rbl2, active compounds read low 0.0588 | locus YOR270C, strain vph1, active compounds read low 0.124 | locus YOR290C, strain snf2, active compounds read low 0.842 | locus YPL051W, strain arl3, active compounds read low 0.0626 | locus YPL078C, strain atp4, active compounds read low 0.41 | locus YPL106C, strain sse1, active compounds read low 0.0998 | locus YPL240C, strain hsp82, active compounds read low 0.0586 | [21] 0.128

Nc1cccc2c1C(=O)c1ccccc1-2
inactive: locus YDR150W, strain NUM1, active compounds read low 0.95 | [11] 1.03
active: locus YAL013W, strain DEP1, active compounds read low 0.676 | locus YBR229C, strain ROT2, active compounds read low 0.313 | [13] 0.438 | locus YDL101C, strain DUN1, active compounds read low 0.368 | locus YEL061C, strain CIN8, active compounds read low 0.516 | [5] 0.617 | [14] 0.134 | locus YHR087W, strain rtc3, active compounds read low 0.0566 | locus YJR043C, strain POL32, active compounds read low 0.756 | [22] 0.0797 | locus YKL190W, strain CNB1, active compounds read low 0.046 | locus YLR039C, strain RIC1, active compounds read low 0.06 | locus YLR058C, strain SHM2 (second series), active compounds read low 0.0581 | locus YLR085C, strain ARP6, active compounds read low 0.0974 | locus YLR262C, strain YPT6, active compounds read low 0.138 | locus YML094W, strain GIM5, active compounds read low 0.553 | locus YMR219W, strain ESC1, active compounds read low 0.664 | [6] 0.837 | [23] 0.125 | locus YNL298W, strain CLA4 (second series), active compounds read low 0.267 | locus YNR030W, strain Alg12, active compounds read low 0.729 | locus YOL006C, strain TOP1, active compounds read low 0.0699 | [24] 0.6 | locus YPL241C, strain CIN2, active compounds read low 0.675 | locus YPR135W, strain CTF4, active compounds read low 0.167

O=C1c2ccccc2C(=O)C1(O)C1(O)C(=O)c2ccccc2C1=O
inactive: [14] 1.04 | [15] 1.04 | [16] 1.04 | [17] 0.953 | [18] 1.03 | [19] 0.984 | [20] 1.05 | [21] 1.07

Nc1ccc2c3c(cccc13)C(=O)NC2=O
inactive: [1] 0.997 | [2] 1 | [4] 0.998 | [5] 0.981 | [7] 0.995 | locus YNL128W, strain TEP1, active compounds read low 0.988 | [8] 0.999 | [9] 1.01 | [10] 0.985 | [12] 0.965 | [24] 1.01

COC1=C(OC)C(=O)c2ccccc2C1=O
active: [3] 0.734 | [7] 0.886 | [23] 0.703
inactive: [1] 0.962 | [4] 0.985 | [5] 0.995 | [22] 0.998 | [6] 1.02 | [8] 0.978 | [9] 0.941 | [10] 0.977 | [12] 0.883
